# Source: PubChem
# Compounds with a hit are over-represented: about 2.7% of the library has one in this group of screens.
# PP5 inh – PP5 (human) phosphatase inhibition | purified PP5c, OMFP substrate fluorescence | inhibition, % at 6.7 µM | AID 1987 | 320,000 compounds, 0.18% hits | P53041;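 active = inhibition above the campaign's mean inhibition across all tested compounds plus 3 SD, cut at about 9.5% in these data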
# Target sequence (P53041 whole entry, looked up): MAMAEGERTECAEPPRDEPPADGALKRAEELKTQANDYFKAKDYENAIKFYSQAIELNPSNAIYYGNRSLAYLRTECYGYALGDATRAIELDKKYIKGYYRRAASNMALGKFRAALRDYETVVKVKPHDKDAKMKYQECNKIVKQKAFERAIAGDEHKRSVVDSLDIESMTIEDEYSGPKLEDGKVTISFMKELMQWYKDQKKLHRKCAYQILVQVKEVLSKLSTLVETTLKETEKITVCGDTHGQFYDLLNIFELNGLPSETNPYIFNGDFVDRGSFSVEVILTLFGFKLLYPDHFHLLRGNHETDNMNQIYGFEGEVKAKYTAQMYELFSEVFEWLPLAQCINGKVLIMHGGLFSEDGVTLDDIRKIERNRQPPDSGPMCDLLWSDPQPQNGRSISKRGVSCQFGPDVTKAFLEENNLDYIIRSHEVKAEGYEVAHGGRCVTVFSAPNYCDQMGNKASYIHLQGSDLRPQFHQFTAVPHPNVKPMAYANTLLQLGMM
# FID counter – displaces DNA intercalator in HCV helicase counter-screen; 290,000 compounds, 0.17% hits; inhibition, % at 7.9 µM; DNA fluorescent intercalator displacement, fluorescence; in the data active = inhibition above about 37%;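 note: higher means more ethidium bromide displaced from hairpin DNA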
# TMEM16A inh – mouse TMEM16A channel inhibition, primary screen; normalized B-score (activity score, 25-100; higher = stronger inhibition) at 10 µM; 310,000 compounds, 1.2% hits; Q8BHY3; HEK293 TMEM16A/YFP iodide influx fluorescence, ionomycin; AID 588511;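 active = ratio plate-corrected score three or more library SD toward inhibition, starting fluorescence score within five deviations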;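 note: score derived from kinetic fluorescence span divided by baseline fluorescence per well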
# PP1 inh – blocks human PP1-alpha phosphatase, a PP5 counter-screen; purified PP1alpha, OMFP fluorescence; P62136; 320,000 compounds, 0.9% hits; inhibition, % at 6.7 µM; AID 2235;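 active = inhibition above the mean inhibition of all tested compounds plus 3 SD, computed separately for each screening campaign, cut at about 15% in these data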
# ANO1 activ – activates or potentiates the mouse TMEM16A chloride channel; Q8BHY3; HEK293 TMEM16A/YFP-H148Q/I152L, iodide quench fluorescence; hits give low values; B-score at 10 µM; 340,000 compounds, 0.3% hits; AID 623877;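 active = fluorescence-ratio B-score plate-corrected deviation score at least 3 library SD below zero, with starting fluorescence score within 5 deviations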;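 note: channel opened by trigger with iodide after compound preincubation; score built on the fluorescence ratio of max minus min over baseline; more negative score means more quench and so TMEM16A activation or potentiation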
# PREPL inh – inhibitors of human prolyl oligopeptidase-like enzyme PREPL. inhibition, % at 5.96 µM. 320,000 compounds, 0.68% hits. Q4J6C6. AID 2751. recombinant PREPL, fluorescence polarization activity-based probe; in the data active = inhibition above about 43%
# TMEM16A reconf – reconfirmed blocker of mouse TMEM16A calcium-activated chloride channel; shares compounds with TMEM16A inh; HEK293 TMEM16A/YFP-H148Q, iodide quench fluorescence; ionomycin added to raise cell calcium; inhibition, % at 10 µM; 2,300 compounds, 39% hits; AID 652189;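 active = mean duplicate percent inhibition, scaled so buffer wells are 0 and the reference blocker 100, over three buffer SD above buffer mean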
# HEK293 Ca mobil – alters calcium mobilization in TMEM16A HEK293 cells, counter-screen; calcium response (% of ionomycin), % at 10 µM; 2,300 compounds, 2% hits; TMEM16A/YFP HEK293, Fluo4 calcium mobilization; AID 652231; shares compounds with TMEM16A inh;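 active = duplicate-averaged calcium signal over 20% of the ionomycin maximum, relative to buffer baseline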;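 note: each well's signal is peak minus trough fluorescence divided by its pre-addition baseline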
# Parental YFP cnt – counter-screen for TMEM16A inhibitors: effect in parental YFP-HEK293 cells. 2,300 tested, under 10 active. AID 652233. shares compounds with TMEM16A inh. YFP ratio F(max-min)/F0 at 10 µM. iodide YFP quench, ionomycin;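 active = yellow fluorescent protein signal ratio exceeding the buffer control mean by over 5 SD of those controls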;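 note: ratio is mean of duplicate wells from kinetic YFP trace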
# ClC-1 rat inh – blocks the rat ClC-1 voltage-dependent chloride channel | shares compounds with TMEM16A inh | AID 652236 | ratio percent, % at 10 µM | 2,300 tested, under 10 active | CHO ClC-1-YFP, iodide influx fluorescence quench; iodide control reads 0, buffer control 100;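 active = duplicate-mean ratio percent above the mean of iodide-only control wells, which defines zero, plus 5 of their SD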;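 note: higher percent means stronger block of ClC-1 iodide influx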
# A number is an active result; – = inactive; · = no result shown.
SMILES,PP5 inh,FID counter,TMEM16A inh,PP1 inh,ANO1 activ,PREPL inh,TMEM16A reconf,HEK293 Ca mobil,Parental YFP cnt,ClC-1 rat inh
C=C(C)C(=O)Nc1cccc(C2=NOC3(C2)C[C@@H](C(N)=O)N(C(=O)c2cc([N+](=O)[O-])cc([N+](=O)[O-])c2)C3)c1 (stereo partly drawn),–,·,–,–,–,–,·,·,·,·
CC(C)(C)OC(=O)C[C@@H]1C/C=C\C[C@H](CC(=O)N(CCO)Cc2ccccc2)C(=O)N[C@H](Cc2ccccc2)COC1=O,·,·,·,·,–,–,·,·,·,·
CC(C)Cn1c(N)c(C(=O)CSc2n[nH]c(N)n2)c(=O)n(C)c1=O,–,·,·,–,–,–,·,·,·,·
CC(C)NC1(C#N)CCN(Cc2ccccc2)CC1,·,·,·,·,–,·,·,·,·,·
CC1CC(C)CN(c2ncnc3c2cnn3Cc2ccc(Cl)cc2)C1 (stereo not drawn),–,–,25,–,–,–,–,–,–,–
CCc1ccc(CN(Cc2cccnc2)C(=O)/C=C/c2ccc(OC)cc2)cc1,–,–,–,–,–,–,·,·,·,·
CSc1ncccc1C(=O)Nc1ccc(S(=O)(=O)NC2=NCCCCC2)cc1,–,–,–,–,–,–,·,·,·,·
CCCN(CCC)c1nc(NC2CCN(C(=O)OCC)CC2)nc(OC)n1,–,–,25,–,–,–,–,–,–,–
CN(CC(=O)Nc1cc(S(=O)(=O)N2CCCC2)ccc1Cl)Cc1ccc2c(c1)OCO2,–,·,·,–,–,–,·,·,·,·
c1ccc(N2CCN(c3nc4ccccc4n4nnnc34)CC2)cc1,–,–,–,–,–,–,–,–,–,–
Cc1ccc(C2=NS(=O)(=O)N(C)C(C(=O)Nc3ccc4c(c3)OCO4)=C2)cc1,–,–,25,–,–,–,–,–,–,–
CN(CC(=O)Nc1cccc(F)c1)C(=O)c1cccc(S(=O)(=O)N2CCN(c3ccc(F)cc3)CC2)c1,·,·,·,·,–,·,·,·,·,·
COc1ccc(S(=O)(=O)NC(C)C(=O)NCCN2CCOCC2)cc1Cl (stereo not drawn),–,–,–,–,–,–,·,·,·,·
CN(C)c1ccnc(SCc2ccccc2Cl)c1C#N,–,–,25,–,–,–,–,–,–,–
Cc1cc2cc(CNC(=O)C3CC3)ccc2n1C,–,–,100,–,–,–,–,–,–,–
O=[N+]([O-])c1ccc(NN=Cc2cccc3ccccc23)cc1,·,·,·,·,–,·,·,·,·,·
Fc1ccc(-c2cc(C(F)(F)C(F)F)[nH]n2)cc1,–,–,100,–,–,–,54%,–,–,–
CCOC(=O)Cn1c(CN(C)Cc2ccccc2)nc2c1c(=O)n(C)c(=O)n2C,–,–,100,–,–,–,–,–,–,–
Cc1ccc(S(=O)(=O)N2CCN(C(=O)c3ccc([N+](=O)[O-])cc3)C2)cc1,–,–,–,–,–,–,·,·,·,·
O=C(Nn1c(C2CCCCC2)nc2ccccc2c1=O)c1cc(Cl)ccc1[N+](=O)[O-],–,–,–,–,–,–,·,·,·,·
O=C(c1cc(-c2ccccc2)nc2ccccc12)N1N=C(C(F)F)CC1(O)C(F)F (stereo not drawn),–,–,100,–,–,–,–,–,–,–
COc1cccc(-c2cc(C(=O)Nc3cc(C)on3)no2)c1,–,–,–,–,–,–,–,–,–,–
O=C(NCC1(N2CCOCC2)CCCCC1)c1ccc(Cl)c(S(=O)(=O)NCc2ccco2)c1,–,–,100,–,–,–,–,–,–,–
CCC(=NC(C)c1ccccc1)c1c(O)n(C)c(=O)n(C)c1=O (stereo not drawn),–,–,100,–,–,–,22.0%,–,–,–
